Results from PubChem BioAssay AID1159580 (chemical genetic matrix, 2015).
Out of some 5,500 compounds screened, about 2,000 (36%) were called active. Not shown: some 18% with an inconclusive outcome. Cut-off read from the data, not from the text of the source: active = normalized growth mostly below about 0.91 (no sharp cut-off); inconclusive = no clear call, values can overlap the other calls; inactive = mostly above about 0.92. This is one part of the list.

Assay: chemical genetic growth profiling, strain panel (AID 1159580);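 note: tested at 20 µM; growth read once vehicle control cultures reached saturation at 30 °C; 1 = growth at the plate median or of vehicle wells; lower values mean less growth of the strain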
Details: growth OD

Measured: normalized growth

OCc1ccccc1O[C@@H]1O[C@H](CO)[C@@H](O)[C@H](O)[C@H]1O
inactive: S. cerevisiae deletion strains, locus YJR066W, strain TOR1, stronger effect = lower value 0.94 | S. cerevisiae deletion strains, locus YKL009W, strain mrt4, stronger effect = lower value 1.01 | S. cerevisiae deletion strains, locus YKL068W, stronger effect = lower value 0.98 | S. cerevisiae deletion strains, locus YKL085W, strain MDH1 (second series), stronger effect = lower value 0.973 | S. cerevisiae deletion strains, locus YKL085W, strain MDH1, stronger effect = lower value 0.973 | S. cerevisiae deletion strains, locus YKL160W, strain elf1, stronger effect = lower value 0.993 | S. cerevisiae deletion strains, locus YKL190W, strain CNB1, stronger effect = lower value 0.988 | S. cerevisiae deletion strains, locus YKR001C, strain vps1, stronger effect = lower value 0.985 | S. cerevisiae deletion strains, locus YKR026C, strain gcn3, stronger effect = lower value 1 | S. cerevisiae deletion strains, locus YKR091W, strain srl3, stronger effect = lower value 0.994 | S. cerevisiae deletion strains, locus YLL001W, strain dnm1, stronger effect = lower value 0.975 | S. cerevisiae deletion strains, locus YLL026W, stronger effect = lower value 0.999 | S. cerevisiae deletion strains, locus YLL041C, strain sdh2, stronger effect = lower value 0.991 | S. cerevisiae deletion strains, locus YLR027C, strain aat2, stronger effect = lower value 1 | S. cerevisiae deletion strains, locus YLR039C, strain RIC1, stronger effect = lower value 0.936 | S. cerevisiae deletion strains, locus YLR058C, strain SHM2, stronger effect = lower value 0.978 | S. cerevisiae deletion strains, locus YLR102C, strain apc9, stronger effect = lower value 0.99 | S. cerevisiae deletion strains, locus YLR113W, strain HOG1, stronger effect = lower value 1.01 | S. cerevisiae deletion strains, locus YLR221C, strain rsa3, stronger effect = lower value 0.991 | S. cerevisiae deletion strains, locus YLR258W, strain gsy2, stronger effect = lower value 0.977 | S. cerevisiae deletion strains, locus YLR262C, strain YPT6 (second series), stronger effect = lower value 0.997 | S. cerevisiae deletion strains, locus YLR262C, strain YPT6, stronger effect = lower value 0.929 | S. cerevisiae deletion strains, locus YLR268W, strain sec22, stronger effect = lower value 0.979 | S. cerevisiae deletion strains, locus YLR320W, strain mms22, stronger effect = lower value 0.999 | S. cerevisiae deletion strains, locus YLR330W, strain CHS5, stronger effect = lower value 0.989 | S. cerevisiae deletion strains, locus YLR342W, strain FKS1 (second series), stronger effect = lower value 1.06 | S. cerevisiae deletion strains, locus YLR342W, strain FKS1, stronger effect = lower value 0.995 | S. cerevisiae deletion strains, locus YLR357W, strain rsc2, stronger effect = lower value 1.02 | S. cerevisiae deletion strains, locus YLR370C, strain arc18, stronger effect = lower value 0.98 | S. cerevisiae deletion strains, locus YLR371W, strain rom2, stronger effect = lower value 0.994 | S. cerevisiae deletion strains, locus YLR384C, strain iki3, stronger effect = lower value 0.989 | S. cerevisiae deletion strains, locus YLR418C, strain cdc73, stronger effect = lower value 1.02 | S. cerevisiae deletion strains, locus YML016C, strain PPZ1, stronger effect = lower value 0.988 | S. cerevisiae deletion strains, locus YML032C, strain rad52, stronger effect = lower value 0.993 | S. cerevisiae deletion strains, locus YML120C, strain ndi1, stronger effect = lower value 1 | S. cerevisiae deletion strains, locus YML124C, strain tub3, stronger effect = lower value 0.992 | S. cerevisiae deletion strains, locus YMR058W, strain fet3, stronger effect = lower value 0.999 | S. cerevisiae deletion strains, locus YMR078C, strain ctf18, stronger effect = lower value 0.987 | S. cerevisiae deletion strains, locus YMR125W, strain sto1, stronger effect = lower value 0.976 | S. cerevisiae deletion strains, locus YMR129W, stronger effect = lower value 1 | S. cerevisiae deletion strains, locus YMR205C, strain PFK2, stronger effect = lower value 1.01 | S. cerevisiae deletion strains, locus YMR223W, strain ubp8, stronger effect = lower value 1.05 | S. cerevisiae deletion strains, locus YMR231W, strain pep5, stronger effect = lower value 0.992 | S. cerevisiae deletion strains, locus YMR263W, strain SAP30, stronger effect = lower value 0.992 | S. cerevisiae deletion strains, locus YMR307W, strain GAS1, stronger effect = lower value 1.06 | S. cerevisiae deletion strains, locus YNL067W, strain RPL9B, stronger effect = lower value 0.968 | S. cerevisiae deletion strains, locus YNL071W, strain lat1, stronger effect = lower value 0.999 | S. cerevisiae deletion strains, locus YNL153C, strain GIM3, stronger effect = lower value 0.951 | S. cerevisiae deletion strains, locus YNL183C, strain NPR1, stronger effect = lower value 0.944 | S. cerevisiae deletion strains, locus YNL209W, strain ssb2, stronger effect = lower value 0.974 | S. cerevisiae deletion strains, locus YNL233W, strain BNI4, stronger effect = lower value 0.974 | S. cerevisiae deletion strains, locus YNL248C, strain rpa49, stronger effect = lower value 0.986 | S. cerevisiae deletion strains, locus YNL250W, strain rad50, stronger effect = lower value 0.99 | S. cerevisiae deletion strains, locus YNL271C, strain bni1, stronger effect = lower value 0.98 | S. cerevisiae deletion strains, locus YNL298W, strain CLA4, stronger effect = lower value 0.994 | S. cerevisiae deletion strains, locus YNL307C, strain MCK1, stronger effect = lower value 0.986 | S. cerevisiae deletion strains, locus YNL322C, strain KRE1 (second series), stronger effect = lower value 0.997 | S. cerevisiae deletion strains, locus YNL322C, strain KRE1, stronger effect = lower value 0.991 | S. cerevisiae deletion strains, locus YNR049C, strain mso1, stronger effect = lower value 0.978 | S. cerevisiae deletion strains, locus YNR052C, strain pop2, stronger effect = lower value 0.998 | S. cerevisiae deletion strains, locus YOL006C, strain TOP1, stronger effect = lower value 0.957 | S. cerevisiae deletion strains, locus YOL012C, strain htz1 1.27 | S. cerevisiae deletion strains, locus YOL147C, strain pex11, stronger effect = lower value 1 | S. cerevisiae deletion strains, locus YOR001W, strain rrp6, stronger effect = lower value 0.998 | S. cerevisiae deletion strains, locus YOR061W, strain CKA2, stronger effect = lower value 0.956 | S. cerevisiae deletion strains, locus YOR069W, strain VPS5, stronger effect = lower value 0.995 | S. cerevisiae deletion strains, locus YOR070C, strain gyp1, stronger effect = lower value 0.995 | S. cerevisiae deletion strains, locus YOR080W, strain dia2, stronger effect = lower value 0.991 | S. cerevisiae deletion strains, locus YOR083W, strain WHI5, stronger effect = lower value 0.999 | S. cerevisiae deletion strains, locus YOR106W, strain vam3, stronger effect = lower value 0.977 | S. cerevisiae deletion strains, locus YOR136W, strain idh2, stronger effect = lower value 0.988 | S. cerevisiae deletion strains, locus YOR144C, strain elg1, stronger effect = lower value 0.99 | S. cerevisiae deletion strains, locus YOR184W, strain ser1, stronger effect = lower value 0.991 | S. cerevisiae deletion strains, locus YOR231W, strain MKK1, stronger effect = lower value 1.01 | S. cerevisiae deletion strains, locus YOR265W, strain rbl2, stronger effect = lower value 1 | S. cerevisiae deletion strains, locus YOR270C, strain vph1, stronger effect = lower value 0.918 | S. cerevisiae deletion strains, locus YOR290C, strain snf2, stronger effect = lower value 0.99 | S. cerevisiae deletion strains, locus YOR316C, strain cot1, stronger effect = lower value 0.975 | S. cerevisiae deletion strains, locus YPL051W, strain arl3, stronger effect = lower value 0.98 | S. cerevisiae deletion strains, locus YPL078C, strain atp4, stronger effect = lower value 0.992 | S. cerevisiae deletion strains, locus YPL106C, strain sse1, stronger effect = lower value 0.991 | S. cerevisiae deletion strains, locus YPL240C, strain hsp82, stronger effect = lower value 0.985 | S. cerevisiae deletion strains, locus YPL241C, strain CIN2, stronger effect = lower value 0.994 | S. cerevisiae deletion strains, locus YPL256C, strain CLN2, stronger effect = lower value 1.03 | S. cerevisiae deletion strains, locus YPR119W, strain clb2, stronger effect = lower value 0.98 | S. cerevisiae deletion strains, locus YPR141C, strain kar3, stronger effect = lower value 0.973 | S. cerevisiae deletion strains, locus YPR163C, strain tif3, stronger effect = lower value 0.992 | S. cerevisiae deletion strains, locus YPR167C, strain met16, stronger effect = lower value 0.997 | S. cerevisiae deletion strains, strain wtn01, stronger effect = lower value 1.01 | S. cerevisiae strains, strain wild type, stronger effect = lower value 0.979
